Measured values as given in PubChem BioAssay (Tox21).
Results filed as inconclusive are left out. Calls of active or inactive are those of the source. Unless noted, calls come from the whole dose curve; as a rule, active = well fitted curve in the direction sought with a large enough effect in the repeat runs; inconclusive = weak or mixed curves; inactive = no such curve, though single readings can be large; an effect the other way counts as inactive or inconclusive.

Assays:
[1] = qHTS assay to identify small molecule agonists of the peroxisome proliferator-activated receptor delta (PPARd) signaling pathway - cell viability counter screen (AID 743211); note: nearly all actives have a fitted effect of over 55% in size; note: potency is the fitted concentration of half-maximal effect
Outline: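 Counter screen for cytotoxicity run in parallel with the PPARd reporter screen. Beta-lactamase reporter HEK293H cells exposed to compounds 17 h; ATP-based CellTiter-Glo luminescence quantified viability.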

[2] = target: Peroxisome proliferator-activated receptor delta (Homo sapiens) (UniProt Q03181); assay: qHTS assay to identify small molecule agonists of the peroxisome proliferator-activated receptor delta (PPARd) signaling pathway (AID 743212; calls by dose curve)
Outline: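 A PPARd-bla HEK293H line with beta-lactamase under an Upstream Activator Sequence is treated with compounds at 37 C. Substrate loading for 2 h at room temperature precedes the fluorescence measurement.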

[3] = qHTS assay to identify small molecule antagonists of the peroxisome proliferator-activated receptor delta (PPARd) signaling pathway - cell viability counter screen (AID 743213); note: nearly all actives have a fitted effect of over 50% in size; note: potency is the fitted concentration of half-maximal effect
Outline: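 Viability counter-screen, qHTS format: PPARd-bla HEK293H, L165041 300 nM final, 17 h compound exposure at 37 C, CellTiter-Glo luminescence after 30 min RT.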

[4] = target: Peroxisome proliferator-activated receptor delta (Homo sapiens) (UniProt Q03181); assay: qHTS assay to identify small molecule antagonists of the peroxisome proliferator-activated receptor delta (PPARd) signaling pathway (AID 743215; active = well fitted inhibition curve with a large enough effect in the signal ratio in the repeat runs, not every such curve was filed as active; the % refers to the signal ratio;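 note: cells stimulated with agonist L165041 at 300 nM final during compound exposure; series mostly up to about 62 µM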)
Outline: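 Antagonist-mode beta-lactamase reporter screen: HEK293H cells with UAS-bla under PPARd control, stimulated by 300 nM L165041 (final) alongside test compound for 17 h at 37 C, then FRET fluorescence after 2 h substrate incubation.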

[5] = target: Bile acid receptor (Homo sapiens) (UniProt Q96RI1); assay: qHTS assay to identify small molecule antagonists of the farnesoid-X-receptor (FXR) signaling pathway (AID 743217; active = well fitted inhibition curve with a large enough effect in the signal ratio in the repeat runs, not every such curve was filed as active; the % refers to the signal ratio)
Outline: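 Beta-lactamase reporter under UAS control in HEK 293T cells; compound exposure 16 h at 37 °C in the presence of chenodeoxycholic acid (50 uM final); signal from B/G FRET substrate after 2 h at room temperature.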

[6] = target: Bile acid receptor (Homo sapiens) (UniProt Q96RI1); assay: qHTS assay to identify small molecule agonists of the farnesoid-X-receptor (FXR) signaling pathway (AID 743220; active = well fitted activation curve with a large enough effect in the signal ratio in the repeat runs, not every such curve was filed as active; the % refers to the signal ratio)
Outline: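 Beta-lactamase reporter under UAS control in GeneBLAzer FXR HEK 293T cells (5000/well) measured with LiveBLAzer FRET substrate after 2 h at room temperature. Compound exposure lasted 16 h at 37C.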

[7] = qHTS assay to identify small molecule antagonists of the farnesoid-X-receptor (FXR) signaling pathway - cell viability counter screen (AID 743221; active = well fitted cell-killing curve with a large enough effect in the repeat runs, not every such curve was filed as active; note: nearly all actives have a fitted effect of over 50% in size)
Outline: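 Multiplexed counter screen: viability of FXR-bla HEK 293T cells under agonist stimulation by chenodeoxycholic acid (50 uM, final) and test compound for 16 h at 37 C, measured by CellTiter-Glo luminescence in the reporter wells.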

[8] = target: Vitamin D3 receptor (Homo sapiens) (UniProt P11473); assay: qHTS assay to identify small molecule agonists of the vitamin D receptor (VDR) signaling pathway (AID 743222; calls by dose curve)
Outline: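 Agonist activity measured in VDR-bla reporter cells. Exposure 16 h, 37C, 5% CO2; detection by B/G FRET substrate, 2 h RT.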

[9] = target: Vitamin D3 receptor (Homo sapiens) (UniProt P11473); assay: qHTS assay to identify small molecule antagonists of the vitamin D receptor (VDR) signaling pathway (AID 743223; active = well fitted inhibition curve with a large enough effect in the signal ratio in the repeat runs, not every such curve was filed as active; the % refers to the signal ratio)
Outline: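 Cells carrying a VDR-driven beta-lactamase reporter (VDR-bla) were co-treated with compound and 3 nM final 1alpha,25-dihydroxyvitamin D3 for 16 h at 37C; reporter activity was measured as FRET substrate fluorescence after 2 h at room temperature.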

[10] = qHTS assay to identify small molecule agonists of the vitamin D receptor (VDR) signaling pathway - cell viability counter screen (AID 743224); note: nearly all actives have a fitted effect of over 50% in size; note: potency is the fitted concentration of half-maximal effect
Outline: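 VDR-bla cell line, quantitative HTS format; 16 h compound incubation (37C, 5% CO2); ATP-based CellTiter-Glo luminescence measured in the reporter assay wells.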

[11] = qHTS assay to identify small molecule agonists of the NFkB signaling pathway (AID 1159509; active = well fitted curve in the direction sought with a large enough effect in the signal ratio in the repeat runs, not every such curve was filed as active; the % refers to the signal ratio; note: series mostly up to about 61 µM)
Outline: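 ME-180 NFkB-bla, 2,000 cells/well, overnight plating; cpd pinned in DMSO, 5 h 37 C; B/G FRET substrate 1.5 h RT; ex 405, em 460/530 nm.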

[12] = qHTS assay to identify small molecule agonists of the endoplasmic reticulum stress response signaling pathway (AID 1159516; active = well fitted activation curve with a large enough effect in the signal ratio in the repeat runs, not every such curve was filed as active; the % refers to the signal ratio)
Outline: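 ER stress element reporter (bla) in HeLa. 1,500 cells/well, overnight attachment; 5 hr compound; 2 hr RT substrate; dual-emission fluorescence.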

[13] = qHTS assay to identify small molecule agonists of the endoplasmic reticulum stress response signaling pathway - cell viability counter screen (AID 1159517; calls by dose curve;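 note: HeLa cells carrying an ER stress response element beta-lactamase reporter; series mostly up to about 61 µM; nearly all actives have a fitted effect of over 50% in size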)
Outline: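 CellTiter-Glo was added to wells already read for beta-lactamase FRET, and luminescence was recorded 30 min later. Cells: ESRE-bla HeLa, 1,500 per well, compound exposure 5 hr at 37 C.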

[14] = qHTS assay to identify small molecule antagonists of the retinoid-related orphan receptor gamma (ROR-gamma) signaling pathway - cell viability counter screen (AID 1159520); note: nearly all actives have a fitted effect of over 50% in size; note: potency is the fitted concentration of half-maximal effect
Outline: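 Tet-on ROR gamma CHO cells (1,000/well) were plated 4 hr, given compounds in DMSO for 2 hr at 37 C, then induced with 1 uM final doxycycline for 16 hr. Viability was read as ATP by CellTiter-Glo luminescence after 30 min.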

[15] = target: Nuclear receptor ROR-gamma (Homo sapiens) (UniProt P51449); assay: qHTS assay to identify small molecule antagonists of the retinoid-related orphan receptor gamma (ROR-gamma) signaling pathway (AID 1159521)
Outline: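 Cells were plated, rested 4 h at 37 C, exposed to compounds for 2 h, then given 1 uM final doxycycline hyclate to induce RORγ expression. After 16 h, ONE-Glo luminescence from the ROR response element reporter was measured.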

[16] = qHTS assay to identify small molecule agonists of the AP-1 signaling pathway (AID 1159526; calls by dose curve)
[17] = qHTS assay to identify small molecule antagonists of the vitamin D receptor (VDR) signaling pathway - cell viability counter screen (AID 743225); note: nearly all actives have a fitted effect of over 50% in size
Outline: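 HEK293T VDR-bla; cpd + 1a,25-(OH)2D3 3 nM final, 16 h 37C/5% CO2; B/G FRET substrate 2 h RT; then CellTiter-Glo 30 min RT, luminescence.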

[18] = qHTS assay to identify small molecule agonists of the farnesoid-X-receptor (FXR) signaling pathway - cell viability counter screen (AID 743218); note: nearly all actives have a fitted effect of over 45% in size
Outline: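 In GeneBLAzer FXR-UAS-bla HEK 293T cells, compounds act for 16 h at 37 C. Cell viability is then scored in the reporter wells by CellTiter-Glo, 30 min at RT, luminescence.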

[19] = qHTS assay to identify small molecule agonists of the AP-1 signaling pathway - cell viability counter screen (AID 1159525; calls by dose curve; note: nearly all actives have a fitted effect of over 55% in size)
Outline: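 ME-180 AP-1-bla, 2500 cells/well, Opti-MEM + 0.5% dialyzed FBS; overnight 37 °C; cpd 15-pt titration, 5 h 37 °C; CellTiter-Glo 30 min RT; luminescence read; normalised to TOAB and DMSO controls.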

Measured: Potency

Vitamin D3 receptor (Homo sapiens), sequence (P11473 whole entry, looked up): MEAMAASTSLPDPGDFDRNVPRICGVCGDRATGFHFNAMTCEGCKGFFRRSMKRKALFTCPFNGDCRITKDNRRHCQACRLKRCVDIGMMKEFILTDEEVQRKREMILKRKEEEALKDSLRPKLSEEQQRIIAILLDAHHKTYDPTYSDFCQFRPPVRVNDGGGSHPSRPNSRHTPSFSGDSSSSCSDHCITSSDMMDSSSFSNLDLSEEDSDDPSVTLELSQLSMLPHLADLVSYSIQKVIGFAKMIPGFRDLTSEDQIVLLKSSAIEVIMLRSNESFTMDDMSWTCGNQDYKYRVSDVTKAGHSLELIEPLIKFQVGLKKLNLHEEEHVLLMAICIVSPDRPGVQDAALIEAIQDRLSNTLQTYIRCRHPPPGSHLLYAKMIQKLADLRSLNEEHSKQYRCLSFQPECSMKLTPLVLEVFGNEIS
Peroxisome proliferator-activated receptor delta (Homo sapiens), sequence (Q03181 whole entry, looked up): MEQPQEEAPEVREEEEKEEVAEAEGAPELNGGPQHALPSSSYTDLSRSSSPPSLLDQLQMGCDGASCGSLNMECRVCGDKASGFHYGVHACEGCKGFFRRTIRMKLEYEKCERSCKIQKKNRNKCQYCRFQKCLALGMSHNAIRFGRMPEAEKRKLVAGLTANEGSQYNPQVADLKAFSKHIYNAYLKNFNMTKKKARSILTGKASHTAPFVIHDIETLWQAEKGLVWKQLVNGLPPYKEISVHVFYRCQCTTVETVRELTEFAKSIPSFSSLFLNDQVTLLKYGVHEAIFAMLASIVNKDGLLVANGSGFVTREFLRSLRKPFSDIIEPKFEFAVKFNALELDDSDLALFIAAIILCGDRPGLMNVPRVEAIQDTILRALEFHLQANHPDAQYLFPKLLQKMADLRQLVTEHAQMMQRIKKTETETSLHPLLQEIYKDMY
Bile acid receptor (Homo sapiens), sequence (Q96RI1 whole entry, looked up): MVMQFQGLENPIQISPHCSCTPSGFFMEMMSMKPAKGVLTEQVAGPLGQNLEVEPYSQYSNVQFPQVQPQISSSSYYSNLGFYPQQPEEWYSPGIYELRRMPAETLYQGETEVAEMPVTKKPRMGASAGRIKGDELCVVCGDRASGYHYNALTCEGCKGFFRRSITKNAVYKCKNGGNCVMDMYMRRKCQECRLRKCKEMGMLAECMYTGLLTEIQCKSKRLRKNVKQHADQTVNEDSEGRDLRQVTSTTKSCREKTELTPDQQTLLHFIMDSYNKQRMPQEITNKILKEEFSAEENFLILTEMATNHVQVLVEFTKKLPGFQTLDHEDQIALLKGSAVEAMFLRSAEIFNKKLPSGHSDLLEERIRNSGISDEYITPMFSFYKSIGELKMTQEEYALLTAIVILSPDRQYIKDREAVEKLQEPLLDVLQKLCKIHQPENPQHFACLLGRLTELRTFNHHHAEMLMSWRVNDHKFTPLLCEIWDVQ

Cc1ccccc1N=C(N)Nc1ccccc1C
not listed: [17] | [18] | [19]
inactive: all other assays above

N#[N+]c1ccc2c(S(=O)(=O)[O-])cccc2c1O
not listed: [2] | [4] | [5] | [6] | [15] | [18] | [19]
inactive: all other assays above

CCC(=O)OC
inactive: [1] | [18] | [7] | [9] | [10] | [11] | [12] | [13] | [14] | [16]

CCCCOc1ccc(OCCCN2CCOCC2)cc1
not listed: [2] | [4] | [9] | [15] | [18] | [19]
inactive: all other assays above

CC(=O)OCC[N+](C)(C)C
not listed: [6] | [15] | [16] | [18]
inactive: all other assays above

CC(C)C[C@H](NC(=O)[C@H](CCc1ccccc1)NC(=O)CN1CCOCC1)C(=O)N[C@@H](Cc1ccccc1)C(=O)N[C@@H](CC(C)C)C(=O)[C@@]1(C)CO1
inactive: [11] | [12] | [13] | [19] | [16]
active: [1] 0.237 µM | [14] 0.75 µM

CCC(C)(C)OC
not listed: [4] | [8] | [9] | [15] | [18]
inactive: all other assays above

CCCCN(CCN(CCCC)C(=O)N1CCOCC1)C(=O)N1CCOCC1
active: [10] 33.5 µM
inactive: [18] | [7] | [9] | [17] | [11] | [12] | [13] | [14] | [19]

CN(C)CCC=C1c2ccccc2C=Cc2ccccc21
inactive: [4] | [9] | [10] | [11] | [12] | [13] | [14] | [15]
active: [3] 23.7 µM

O=C(/C=C/c1ccccc1)OCCc1ccccc1
not listed: [2] | [4] | [5] | [6] | [8] | [9] | [15] | [18]
inactive: all other assays above

C=C1CCC2CC1C2(C)C (stereo not drawn)
not listed: [3] | [4] | [5] | [6] | [8] | [15]
inactive: all other assays above

CCCCCCCC/C=C\CCCCCCCCCCCC(=O)O
not listed: [6] | [8] | [9] | [19]
inactive: all other assays above

CN1CC(=O)N2[C@H](c3ccc4c(c3)OCO4)c3[nH]c4ccccc4c3C[C@@H]2C1=O
not listed: [5] | [6] | [19]
inactive: all other assays above

CCC(OCCCOC)OC(C)=O (stereo not drawn)
not listed: [5] | [6] | [15]
inactive: all other assays above

O=C1c2ccccc2C(=O)C1c1ccc(Br)cc1
not listed: [2] | [5] | [6] | [19]
inactive: all other assays above

COc1ccccc1N1CCN(CCCCNC(=O)c2ccc(-c3ccc(C(C)=O)cc3)cc2)CC1
not listed: [8] | [15]
inactive: all other assays above

CCOC(=O)c1ccc(O)c(O)c1
not listed: [5] | [6] | [8] | [9] | [19]
inactive: all other assays above

CC(O)c1ccccc1 (stereo not drawn)
not listed: [5] | [6] | [15] | [19]
inactive: all other assays above
